These results are taken from PubChem BioAssay AID1445 (SRMLSC, 2008).

Screen size: about 220,000 compounds; about 910 (0.41%) were called active. Many of the other results were omitted from the sample, so actives are more common in it than they were. Potency and affinity values are given separately. Unmarked numbers belong to inactive results.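 The calls were made as follows: active = primary inhibition above the hit cutoff, then over 50% inhibition at one or more dose response concentrations (cut at about 23% in these data, passing the limit was not always enough); inconclusive = conflicting primary data, or primary hits not chosen for dose response; inactive = low primary inhibition, or under 50% at every dose.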 Where a SMILES comes first, the peptide text is derived from it. The star is where a group is joined. Boc = CC(C)(C)OC(=O)*

The target of this test is Aminopeptidase N (Plasmodium falciparum (isolate 3D7)) (UniProt O96935). The test is described as follows: malaria alanyl aminopeptidase activity blockers – biochemical, fluorogenic H-Leu-NHMec substrate, 1536-well (AID 1445).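 Also: plate controls were DMSO full reaction for no effect and no enzyme background for full effect.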 Conditions: recombinant M1AAP, H-Leu-NHMec fluorogenic kinetic assay; at 30 µM, stronger effect = higher value unless noted.
Chain of Aminopeptidase N (Plasmodium falciparum (isolate 3D7)) (O96935 whole entry, looked up): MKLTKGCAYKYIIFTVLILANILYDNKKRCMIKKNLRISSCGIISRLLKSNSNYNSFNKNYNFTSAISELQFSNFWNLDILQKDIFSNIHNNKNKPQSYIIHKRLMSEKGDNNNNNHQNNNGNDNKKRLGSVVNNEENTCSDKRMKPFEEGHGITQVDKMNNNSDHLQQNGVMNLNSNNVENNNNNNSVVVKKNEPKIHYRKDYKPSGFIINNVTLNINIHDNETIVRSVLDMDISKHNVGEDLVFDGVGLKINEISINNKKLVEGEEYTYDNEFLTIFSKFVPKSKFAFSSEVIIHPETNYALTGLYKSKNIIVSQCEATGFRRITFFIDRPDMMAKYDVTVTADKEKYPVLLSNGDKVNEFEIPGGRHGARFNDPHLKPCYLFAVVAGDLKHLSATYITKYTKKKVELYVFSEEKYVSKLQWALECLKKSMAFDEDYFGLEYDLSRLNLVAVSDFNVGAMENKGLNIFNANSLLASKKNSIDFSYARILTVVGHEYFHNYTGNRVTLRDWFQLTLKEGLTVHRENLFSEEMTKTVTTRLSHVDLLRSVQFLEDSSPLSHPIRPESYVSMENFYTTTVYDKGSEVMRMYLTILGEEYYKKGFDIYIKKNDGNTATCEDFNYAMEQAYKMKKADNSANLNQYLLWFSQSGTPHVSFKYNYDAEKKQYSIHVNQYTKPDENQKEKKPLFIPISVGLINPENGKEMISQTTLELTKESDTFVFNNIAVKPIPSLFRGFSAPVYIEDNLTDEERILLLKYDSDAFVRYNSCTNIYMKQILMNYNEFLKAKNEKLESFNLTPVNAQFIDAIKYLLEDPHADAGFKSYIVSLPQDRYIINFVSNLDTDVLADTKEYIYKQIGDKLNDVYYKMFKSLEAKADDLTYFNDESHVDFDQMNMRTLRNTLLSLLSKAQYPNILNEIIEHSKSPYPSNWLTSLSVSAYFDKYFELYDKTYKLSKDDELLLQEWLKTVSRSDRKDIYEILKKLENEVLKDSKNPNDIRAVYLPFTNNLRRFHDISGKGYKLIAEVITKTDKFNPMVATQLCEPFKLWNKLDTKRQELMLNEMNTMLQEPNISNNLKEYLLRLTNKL
For orientation: inhibition means the drop in the measured response relative to a control, in per cent. On to `O=C(Cn1nnc2ccccc21)Nc1ccccc1[N+](=O)[O-]`, for which the inhibition is -1.91%.

As to `Cc1cccc(C(=O)Nc2sc(C)c(-c3ccccc3)c2C#N)c1`, the inhibition was 3.54%.

With `O=c1c(-c2nc3ccccc3s2)cccn1Cc1ccccc1`, the inhibition is 25.6% (active).

For `Cc1cc(C)n2nc(C(=O)NNC(=O)c3ccccc3)nc2n1`, the inhibition was 5.93%. With `CCN(C1CCCCC1)S(=O)(=O)c1ccc(S(=O)(=O)N2CCN(CCC#N)CC2)cc1`, the inhibition was -1.62%. `Cc1ccc(NC(=O)C2CCN(C(=O)c3ccccc3C)CC2)cc1`: the inhibition was 4.97%. For the compound `CCCC(=O)Nc1c(-c2cccs2)c(=O)c2ccccc2n1CC`, the inhibition was 3.31%.

Turning to `O=c1nc(N2CCCC2)nc(Nc2ccccc2)[nH]1`, the inhibition was 9.86%. Turning to `Cc1ccc(CN2CCN(C(=O)C3CCC3)CC2)cc1`, the inhibition was 27.7% (active). Regarding `NC(=O)Cn1c(=O)n(CCc2ccccc2)c(=O)c2c3c(sc21)CCCC3`, the inhibition is -0.91%.

Regarding `O=C(CNC(=O)c1ccc(S(=O)(=O)N2CCCC2)cc1)N/N=C/c1ccc(Cl)cc1`, the inhibition is 3.87%.

Regarding `O=C(NCc1cccs1)C1CCN(S(=O)(=O)c2cccc3nsnc23)CC1`, the inhibition was 6.27%.

Turning to `Cc1nnc(NC(=O)c2sc3ccccc3c2Cl)s1`, the inhibition was 27.1% (active). As to `O=C(NNC(=O)C1CCN(S(=O)(=O)c2cccc(C(F)(F)F)c2)CC1)C1CC1`, the inhibition is -0.46%. Turning to `Cc1nn2c(-c3ccccn3)ccnc2c1Br`, the inhibition is 7.82%. Turning to `O=C(NCc1ccccc1)c1cc(-c2cccs2)on1`, the inhibition is -3.95%. For the compound `O=S(=O)(Nc1ncnc2sc3c(c12)CCC3)c1ccc2ccccc2c1`, the inhibition was 27.9% (active). Consider `O=CN1N=C(c2ccccc2)CC1c1ccccc1[N+](=O)[O-]` (configuration not stated), for which the inhibition is 0.38%. For the compound `COC(=O)CSC1=C(C#N)C(c2ccccc2)CC(=O)N1` (configuration not stated), the inhibition was 1.02%. Regarding `O=C(NCc1ccc2c(c1)OCO2)C1CCCN(S(=O)(=O)c2cccc3cccnc23)C1` (configuration not stated), the inhibition was 18.6%.

In the case of `CCOc1cc(/C=C(/C#N)c2nc3ccccc3[nH]2)ccc1Oc1ccc([N+](=O)[O-])cn1`, the inhibition is 1.44%. In the case of `O=C(Nc1nc2ccccc2[nH]1)c1ccc(Br)o1`, the inhibition is 0.56%. Next, `CCOC(=O)CSc1nnc(CNC(=O)c2cccs2)n1CCc1ccccc1`: -4.29%. Next, `Cc1cc(C2=CC(C)(c3cc(C)oc3C)Nc3nc(C(F)(F)F)nn32)c(C)o1` (configuration not stated): 6.98%.

For the compound `CCC(C)c1ccc2oc(-c3ccc(NC(=O)Cn4cnc5c(=O)n(C)c(=O)n(C)c54)cc3)nc2c1` (configuration not stated), the inhibition was 17.4%.

Turning to `CS(=O)(=O)N1CCC(C(=O)NCc2ccc3c(c2)OCO3)CC1`, the inhibition was 21.2%.

For `CCOc1cc(C2C(C(=O)OC(C)C)=C(C)NC3=C2C(=O)CCC3)cc([N+](=O)[O-])c1O` (configuration not stated), the inhibition was 21.4%. Turning to `C/C(CC(=O)Nc1cccc(C(F)(F)F)c1)=N/NC(=O)C(=O)NCCO`, the inhibition is 8.99%. Turning to `Cc1cc(C)n(-c2ccc(C(=O)OCC(=O)c3c(N)n(C)c(=O)n(C)c3=O)cc2)n1`, the inhibition was 4.93%. For `C=C(C)c1cccc(C(C)(C)NC(=O)Nc2ccc(Cl)cn2)c1`, the inhibition is 6.48%. For `N=c1c(C(=O)NC2CCCC2)cc2c(=O)n3ccccc3nc2n1CCN1CCOCC1`, the inhibition was 12.5%. With `Cc1ccc(C)c(CS(=O)(=O)c2cn(CC(=O)N3CCC(C)CC3)c3ccccc23)c1`, the inhibition is 9.18%. On to `Cc1cccc(N(Cc2cc3ccccc3[nH]c2=O)C(=O)c2cccs2)c1`, for which the inhibition was 0.39%.

Regarding `COc1ccccc1NS(=O)(=O)c1cccc(N2CC(O)=C(c3ccccc3)C2=N)c1`, the inhibition is 9.55%. For `Cc1ccc(CNC(=O)CN(CCc2ccccc2)S(C)(=O)=O)cc1`, the inhibition was 1.36%.

Take `CC1CCN(CCc2nc3cc(NS(=O)(=O)c4ccc(F)cc4)ccc3n2C)CC1`: the inhibition is -3.38%.

Turning to `Nc1nonc1C(=O)N/N=C/c1ccc(-c2cccc(C(=O)O)c2)o1`, the inhibition is 16.9%. For the compound `CCOc1ccc(OCCCC(=O)NC2=NCCS2)cc1`, the inhibition is -1.08%. Take `COc1ccc(CC(=O)n2[nH]c(=O)cc(C)c2=O)cc1OC`: the inhibition is 8.27%. With `CCn1c(CCNC(=O)c2ccc(Cl)c(Cl)c2)nnc1SCCOc1ccc(OC)cc1`, the inhibition is 1.21%. `CCN1C(=S)SC(=O)C1=C1C=C(C)N(CCO)C(C)=C1`: the inhibition was 26.2% (active). Regarding `CCCCCN(C(=O)NC(=O)Nc1ccccc1C)S(=O)(=O)c1ccccc1`, the inhibition is -0.93%. For the compound `CC(CCc1ccco1)NC(=O)Cn1ncc2c1-c1ccccc1OC2` (configuration not stated), the inhibition is 12.1%. In the case of `CCOC(=O)c1c(C)oc2ccc(NS(=O)(=O)c3cccs3)cc12`, the inhibition was 17.3%.

On to `Cc1ccc(S(=O)(=O)NC2=NCCC2)cc1`, for which the inhibition was -0.29%.

In the case of `NNC(=O)c1ccc2c(c1)S(=O)(=O)NNC2=O`, the inhibition is 8%. The figure for `CCOc1ccccc1-n1c(SCC(=O)N(C(C)C)C(C)C)nnc1-c1cccnc1` is 5.81%; for `O=C(CCC(=O)Nc1ccccc1)N/N=C/C=C/c1ccccc1` it is 7.53%. Turning to `CCOC(=O)c1sc2nccc(N(C)C)c2c1N=CN(C)C`, the inhibition is 6.88%. With `CCCn1c(SCC(=O)Nc2cccc(S(=O)(=O)N(C)C)c2)nc2ccccc2c1=O`, the inhibition was 6.03%. As to `COC(=O)C(Cc1ccccc1)NC(=O)C(CC(C)C)NC(=O)OC(C)(C)C` (stereo not drawn) (Boc-Leu-Phe-OMe; configuration not given here), the inhibition was -2.73%. The figure for `COc1cccc(/C=N/NC(=O)CN2CC(c3ccccc3)CC2=O)c1OC` (configuration not stated) is 0.13%; for `O=C(/C=C/c1cccc([N+](=O)[O-])c1)NCc1ccc2c(c1)OCO2` it is 6.01%. `O=C(CS)Nc1ccc2ccccc2c1`: the inhibition was 6.21%.

Regarding `CCSc1nc2ccccc2n1CC(=O)N1CCOCC1`, the inhibition is 8.83%. Consider `O=C1OCC2=C1C(c1ccccc1)CC(=O)N2c1ccccc1` (configuration not stated), for which the inhibition is 5.38%. `c1ccc(CSCc2cn3ccccc3n2)cc1`: the inhibition is -5.43%.

As to `CCc1cc2ccccc2nc1SCC(=O)Nc1cc(OC)c(OC)cc1C(=O)O`, the inhibition was 6.44%. As to `CC(C)CC(c1nnnn1CC1CCCO1)N1CCN(c2cccc(Cl)c2)CC1` (configuration not stated), the inhibition was 31.4% (active).

On to `Cc1cc(C)cc(N(C(=O)c2nsc(Cl)c2Cl)C(C(=O)NC2CCCC2)c2ccc(O)cc2)c1` (configuration not stated), for which the inhibition is -3.07%.

With `O=C(NCc1ccc2c(c1)OCO2)C1CCCN(S(=O)(=O)c2cccs2)C1` (configuration not stated), the inhibition was 24.9% (active). As to `O=[N+]([O-])c1cccc(S(=O)(=O)NCCc2cn3ccccc3n2)c1`, the inhibition was -0.31%. For `CC1(C)COC(c2coc3ccccc3c2=O)OC1`, the inhibition was 2.08%. On to `CCN1CCN(CCCNC(=O)c2cn(CCOC)c(=O)c3c2c2ccccc2n3C)CC1`, for which the inhibition is 17.7%.

For the compound `O=C(CSc1nnc(-c2ccccn2)n1Cc1ccccc1)N1CCOCC1`, the inhibition was 2.23%. Turning to `O=C(Cc1csc(-c2ccccc2)n1)NCc1ccccc1F`, the inhibition was 2.51%.

`COc1ccc(OC)c(C2CC(c3c(-c4ccccc4)c4cc(Cl)ccc4[nH]c3=O)=NN2S(C)(=O)=O)c1` (configuration not stated): the inhibition was 6.89%.

Take `Cc1c(Cl)cccc1N1C(=O)CC(NNC(=O)c2cccnc2)C1=O` (configuration not stated): the inhibition is 8.09%.

Take `COc1ccccc1NS(=O)(=O)c1ccc(Cl)c(NC(=S)NC(=O)C2CCCC2)c1`: the inhibition was 6.44%. In the case of `COc1ccc(C(=O)CSc2cc(C)nc(SCC(=O)c3ccc(C)cc3)n2)cc1`, the inhibition was 12.2%.

In the case of `Cc1ccc(C(=O)Nc2nc3nc(-c4ccccc4)cc(=O)n3[nH]2)cc1`, the inhibition was 25.9% (active). Next, `O=C1NC(=S)N/C1=C/c1cc([N+](=O)[O-])ccc1O`: 27.2% (active); `O=c1c2ccccc2nc2n1CC/C2=C\c1ccccc1[N+](=O)[O-]`: 1.69%; `CC(C)C(=O)N(c1cc2sc(=O)oc2c2ccccc12)S(=O)(=O)c1cccs1`: 23.3% (active). In the case of `COc1cccc(OC)c1C(=O)N1CCN(c2c(Cc3ccccc3)c(C)nc3ncnn23)CC1`, the inhibition was 7.55%.

`COCc1c(Br)c(C)nc(OCC(=O)N/N=C/c2cc(C)n(-c3ccc([N+](=O)[O-])cc3)c2C)c1C#N`: the inhibition is 12%. For the compound `CCCCCCCC(=O)NC1=NC(=O)C(C)(C)S1`, the inhibition is -0.69%.

As to `CCOC(=O)N1CCN(c2cc(=O)n(-c3ccccc3Cl)c(=O)[nH]2)CC1`, the inhibition was -0.91%. Take `O=C(NCc1ccc2c(c1)OCO2)C1CCCN1C(=O)Nc1ccc(F)cc1` (configuration not stated): the inhibition was 11.2%. On to `CCCNC(=O)C1CCN(S(=O)(=O)c2ccc(Br)cc2)CC1`, for which the inhibition was 0.41%.

As to `Cc1ccc(CCNC(=O)c2cc(C)nn2-c2ccccc2)cc1`, the inhibition was 0.72%.

Turning to `CCS(=O)(=O)N1CCCC(C(=O)NCc2ccc3c(c2)OCO3)C1` (configuration not stated), the inhibition was 1.85%. With `Cc1ccc(-c2cn3cccnc3n2)cc1NC(=O)c1ccc(Br)o1`, the inhibition is 24.6% (active). Take `CC1CCCCC1NC(=O)C(=O)NCC1CCCO1` (configuration not stated): the inhibition is 0.74%. On to `Cc1c(NC(=O)CSc2nncc3ccccc23)c(=O)n(-c2ccccc2)n1C`, for which the inhibition was 3.35%. On to `O=C(NN1C(=O)c2ccccc2NC1c1ccccn1)c1ccc(Br)cc1` (configuration not stated), for which the inhibition is 8.07%. As for `C/C=C/c1ccc(OCCOc2ccc(C=O)cc2)c(OC)c1`, the inhibition is 9.05%. On to `COc1ccc(N(C)C(=S)Nc2ccc3nc(C)c(C)nc3c2)cc1`, for which the inhibition was 0.41%. Next, `CCOc1ccccc1NC(=O)Nc1cnccn1`: 8.05%; `C=CCn1c(=N)c(C(=O)NCCCOC)cc2c(=O)n3cc(C)ccc3nc21`: 4.34%. Consider `O=C(NCc1cccs1)C1CCCN1S(=O)(=O)c1ccccc1F` (configuration not stated), for which the inhibition was 2.94%. In the case of `O=C1OC(/C(=C\Nc2ccc(F)cc2F)[N+](=O)[O-])c2ccccc21` (configuration not stated), the inhibition is 8.86%.
